# Screening results: PubChem BioAssay, National Center for Advancing Translational Sciences (NCATS)
# SMN2 splice up = increases expression of the SMN2 splice variant; HEK293 SMN2-luciferase splicing reporter, luminescence, 30-36 h; 210,000 tested, 2.8% active; Potency, µM (series often up to 46.1 µM), for inactives: at the highest dose activity change, positive = activation, actives largely listed as activators; AID 1458; also: % of control where 0% means no effect; nearly all actives have a fitted effect of over 55% in size
#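 HEK293 cells carry an SMN2 […]–luciferase reporter in which exon 7 inclusion puts luciferase in frame. Cells were plated 10-12 h before compound addition, then incubated 30-36 h at 37C. ONE-Glo luminescence was read; sodium butyrate at 4.5 mM final served as control.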
# FLuc modulator = inhibits or activates purified firefly luciferase, miR-21 counter-screen; P08659; purified FLuc, Km substrates, luminescence inhibition; Potency, µM (series often up to 57.5 µM), without a hit: at the highest dose activity change, negative = inhibition, most hits filed as inhibitors; 360,000 tested, 6.9% active; AID 588342;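 also: plate controls were vehicle for no effect and reference inhibitor for full effect; nearly all actives have a fitted effect of over 55% in size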
# Target sequence (P08659 whole entry, looked up): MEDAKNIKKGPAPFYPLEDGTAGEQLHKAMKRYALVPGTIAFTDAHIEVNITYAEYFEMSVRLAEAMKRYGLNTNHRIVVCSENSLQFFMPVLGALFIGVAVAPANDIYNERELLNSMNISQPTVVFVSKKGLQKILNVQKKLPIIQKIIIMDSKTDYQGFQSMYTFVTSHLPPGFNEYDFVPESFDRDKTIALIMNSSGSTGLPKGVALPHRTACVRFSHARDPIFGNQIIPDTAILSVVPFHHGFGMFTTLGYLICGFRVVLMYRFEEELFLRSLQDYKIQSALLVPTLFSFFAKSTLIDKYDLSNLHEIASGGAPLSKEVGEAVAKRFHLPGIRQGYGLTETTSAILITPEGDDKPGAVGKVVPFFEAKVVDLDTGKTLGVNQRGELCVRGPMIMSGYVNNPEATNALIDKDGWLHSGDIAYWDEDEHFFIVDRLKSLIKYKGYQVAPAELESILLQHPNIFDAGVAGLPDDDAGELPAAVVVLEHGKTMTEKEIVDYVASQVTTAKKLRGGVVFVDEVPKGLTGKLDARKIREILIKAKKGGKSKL
#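 Purified P. pyralis luciferase, 10 nM final, with Km-level 10 uM D-luciferin and 10 uM ATP in 50 mM Tris acetate pH 7.5, 10 mM Mg acetate, 0.01% Tween-20, 0.05% BSA; 6-point qHTS titration about 60 µM downward; luminescence read.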
# ELG1 genotox = inducers of genotoxicity in HEK293T ELG1-luciferase cells | HEK293T ELG1-luciferase reporter, luminescence, 16 h | Potency, µM (titrated, usually from 46 µM), inactives show top-dose activity change, positive = activation, usual class: activators | 330,000 tested, 1.3% active | AID 504466; also: % of control where 0% means no effect; nearly all actives have a fitted effect of over 60% in size
#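 Luminescence read-out: rising ELG1-luciferase signal, reflecting elevated ELG1 protein under genetic stress, flags genotoxic compounds. Cells were treated for 16 hr at 37 °C before ONE-Glo detection.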
# Rab9 promoter act = activates the Rab9 promoter; Huh7 Rab9 promoter-luciferase reporter, luminescence, 24 h; 320,000 tested, 2.8% active; AID 485297; Potency, µM (doses to about 9.22 µM), without a hit: at the highest dose activation, negative = inhibition, actives largely listed as activators; also: % of control where 0% means no effect; nearly all actives have a fitted effect of over 60% in size
#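 Rab9 promoter-driven luciferase in stably transfected Huh7 cells; 1500 cells/well rested 2 h, exposed to compound in DMSO for 24 h at 37 °C, 5% CO2. Luminescence read 10 min after adding luciferase reagent at ambient temperature.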
# ELG1 DNA repair = ELG1-dependent DNA repair inhibition | HEK293T ELG1-luciferase reporter, luminescence, 16 h; DNA damage induced by 5-fluorouridine | Potency, µM (titrated, usually from 46.1 µM), for inactives: at the top dose activity change, negative = inhibition, usual class: inhibitors | 330,000 tested, 2.3% active | AID 504467; also: % is scaled to controls: 0 for no effect and ±100 for the full control effect; nearly all actives have a fitted effect of over 55% in size
#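 Overnight (16 hr) co-exposure of 2,000 cells/well to 5-fluorouridine and compound at 37 °C preceded detection. Luciferase was quantified via ONE-Glo luminescence; loss of signal denotes inhibition.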
# NPC1 promoter act = NPC1 promoter activation | 320,000 tested, 2.4% active | Potency, µM (series often up to 9.22 µM), for the others: top-dose activation, most hits filed as activators | AID 485313 | Huh7 NPC1 promoter luciferase reporter, 24 h; also: % of control where 0% means no effect; nearly all actives have a fitted effect of over 60% in size
#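 Luminescence read-out of NPC1 promoter-driven luciferase in stably transfected Huh7 cells; compounds delivered in DMSO and left 24 h at 37C, 5% CO2, qHTS titration format.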
# * marks the source's active call; other numbers are inactive results; ? = inconclusive; nt = no result shown; [ ] = remark or other dose. In the library only some 9.4% were active in any assay of this set; here they are far more common. Calls follow the shape of the dose curve; as a rule, active = well fitted curve in the direction sought with a large enough effect; inconclusive = small, poorly fitted or top-dose-only effect, or another doubt; inactive = no such curve, though single readings can be large; an effect the other way counts as inactive or inconclusive. Potency is read from the fitted curve at half-maximal effect.
SMILES,SMN2 splice up,FLuc modulator,ELG1 genotox,Rab9 promoter act,ELG1 DNA repair,NPC1 promoter act
Cc1ccc(NC(=O)CC2Nc3ccccc3NC2=O)cc1C (centres undefined),-6%,-12%,nt,nt,nt,nt
N#Cc1ccc(C(=O)Nc2ccccc2-c2nc3ccccc3s2)c(F)c1,0%,-5%,nt,nt,nt,nt
CC(C)c1ccc(OCc2ccc(C(=O)O)o2)cc1,nt,0.43µM*,?,?,?,?
C/C(=N\Nc1nc2ccccc2[nH]1)c1ccccn1,nt,0.85µM*,2.5µM*,29%,?,?
COc1cccc(CN=C2Nc3ccccc3CS2)c1,14µM*,12µM*,?,3.2µM*,?,2.8µM*
CCN1CCN(C(=O)c2cc3c(s2)-c2c(C)cccc2OC3)CC1,nt,11µM*,?,4µM*,?,?
CSc1cccc(NC(=O)Nc2ccccc2)c1,?,13µM*,?,29%,?,29%
Oc1ccc(Oc2ccc3c(C(F)(F)F)cc(C(F)(F)F)nc3n2)cc1,-17%,0%,-12%,-6%,18µM*,-4%
COC(=O)c1cc(NC(=O)Cc2coc3cc(OC)ccc23)cc(C(=O)OC)c1,-16%,-12%,4%,1%,16µM*,2%
CC(=O)c1cccc(NC(=O)CSc2nnc3ccc(-c4ccc(Cl)cc4)nn23)c1,nt,-1%,nt,nt,nt,nt
NNc1nc(-c2ccccc2Cl)nc2ccccc12,nt,-20%,4%,13%,-11%,9%
COc1ccc(/C=C/C2=NN(C)C(=O)CC2)cc1,11µM*,11µM*,?,2.8µM*,?,2µM*
CCOc1ncccc1-c1nc(-c2cccs2)no1,nt,?,13%,3%,?,-1%
COC(=O)Cc1sc(-c2ccccn2)nc1-c1ccccc1,-14%,?,-12%,-3%,-6%,-1%
Cc1cc(SCC(=O)Nc2ccc(C(F)(F)F)cc2)nc(=O)[nH]1,nt,-8%,nt,nt,nt,nt
COc1ccccc1NC(=O)CN(Cc1ccco1)C(=O)c1ccc(-n2nc(C)cc2C)cc1,-1%,2%,-4%,2%,23µM*,-1%
Cc1ccc(-c2nn[nH]n2)cc1,1%,?,1%,-2%,22%,-5%
Cc1ccc2c(c1)Cc1nc3ccccc3nc1-2,?,1.1µM*,-2%,?,?,4%
CC(=O)Nc1sc(/C(C#N)=C/c2ccc(Cl)c(Cl)c2)nc1-c1ccc(C)cc1,-32%,0%,-4%,-2%,3%,0%
COc1cccc(/C=N/NC(=O)c2cc3c(OC)cccc3[nH]2)c1O,-109%,-19%,-2%,-36%,?,-27%
CCCCn1cc(S(=O)(=O)c2ccccc2)c(=O)c2cc(F)c(N3CCC(C)CC3)cc21,nt,2%,nt,nt,nt,nt
COc1ccc(C(C)=O)cc1CSc1nnc(Nc2ccc(C)cc2)s1,-49%,-4%,-1%,-3%,?,11%
CC(=O)Nc1ccc(C(=O)COC(=O)c2cccs2)c(F)c1,nt,3.4µM*,?,3.5µM*,?,2.8µM*
CSc1ccc(/C=N/NC(=O)c2ccc(C)c(C)c2)cc1,11%,19µM*,6%,-1%,-1%,2%
O=C(Oc1cccc(-c2cnc3ccccc3n2)c1)c1ccco1,13µM*,24µM*,?,3.2µM*,?,?
SMILES,SMN2 splice up,FLuc modulator,ELG1 genotox,Rab9 promoter act,ELG1 DNA repair,NPC1 promoter act
OC1(c2cccc(C(F)(F)F)c2)CCN(c2ccc(-c3ccccc3)nn2)CC1,?,-19%,14%,1.4µM*,?,3.2µM*
CC(C)(C)c1ccc(Cn2ccc(-c3ccc4c(c3)OCO4)n2)cc1,4%,27µM*,1%,12%,?,8%
O=C(c1ccco1)N(Cc1cccs1)c1ccc(F)cc1,nt,-20%,nt,nt,nt,nt
CC1CCCCN1C(=O)COc1ccccc1F (centres undefined),nt,3%,2%,-4%,21%,0%
NS(=O)(=O)c1ccc(NC(=S)NC(=O)c2ccc(-c3ccccc3)cc2)cc1,-27%,0%,16%,0%,?,-6%
COc1cccc(OC)c1C(=O)Nc1nnc(-c2ccc(F)cc2)s1,nt,-27%,2%,11%,-5%,1%
Cc1ccc(C2=Nc3ccccc3N(CC(=O)Nc3ccccc3C)C(=O)C2)cc1C,nt,11µM*,nt,nt,nt,nt
CCc1ccc(NC(=O)Cn2c(=O)n(CCC(=O)NCCc3ccc(Cl)cc3)c(=O)c3ccccc32)cc1,23%,-1%,nt,nt,nt,nt
O=C(c1cccc(F)c1)N1CCC2(CC1)CN(c1ccccc1)C2,-26%,nt,nt,nt,nt,nt
CCOC(=O)c1sc2ccccc2c1S(=O)(=O)NCc1ccccc1OC,nt,-12%,nt,nt,nt,nt
Cc1ccc(NC(=O)C(C)C(=O)Nc2ccc(C)cc2)cc1,-14%,0%,0%,0%,15%,-3%
CC12CCC(C(=O)Nc3nc4ccc(Br)cc4s3)(OC1=O)C2(C)C (centres undefined),?,19µM*,14%,?,?,?
Fc1cc(F)c2ncc3c(-c4ccccc4)nn(-c4cccc(Cl)c4)c3c2c1,1%,-4%,nt,nt,nt,nt
CC(C)(C)Nc1ncnc2c1cnn2-c1ccccc1,2µM*,1.5µM*,1µM*,0.4µM*,?,0.35µM*
CCCCCCCN,3%,nt,nt,nt,nt,nt
C=CCSC1=N/C(=C\c2ccc(C)o2)C(=O)S1,-16%,15µM*,0%,-1%,-5%,1%
O=S(=O)(Nc1ccc2c(c1)OCCO2)c1cccc2nsnc12,-13%,24µM*,16µM*,1%,?,1%
CCOC(=O)c1nnc(-c2ccc(C)cc2)nc1N1CCSCC1,4%,13µM*,10%,10%,?,1%
O=C(c1ccccc1)n1nc(-c2ccc(Cl)cc2)nc1NCc1ccco1,?,2%,nt,nt,nt,nt
O=c1cnn([C@@H]2O[C@H](CO)[C@@H](O)[C@H]2O)c(=O)[nH]1,2µM*,3%,-12%,1%,?,-6%
CCc1nc(CN2CCN(c3cc(C(F)(F)F)ccn3)CC2)c(C)[nH]1,nt,0%,-6%,-14%,7.3µM*,-7%
Cc1ccc2nc(-c3ccccc3)cc(C(=O)N3CCN(S(=O)(=O)c4c(C)noc4C)CC3)c2c1,nt,5.4µM*,-7%,6%,?,5%
O=C1/C(=C\c2cccc(O)c2O)SC(=S)N1Cc1ccccc1,nt,?,6%,23%,-5%,-12%
CCn1c(=N)c(C(=O)NC2CCCC2)cc2c(=O)n3cc(C)ccc3nc21,2%,3%,nt,nt,nt,nt
COc1ccc(-c2nc(SCC(=O)Nc3ccc4c(c3)OCCO4)c(-c3ccccc3)[nH]2)cc1,-22%,6µM*,nt,nt,nt,nt
